Laboratory results published in PubChem BioAssay (Tox21).
Values joined by “and” are separate entries in the source; they are usually repeats but may differ in a detail not shown here. Identical values can stand only once. Records with an inconclusive call do not appear. Some structures have more than one record in an assay (separate samples or runs), and their calls can disagree. Active and inactive are the calls of the source. Unless noted, calls come from the whole dose curve; as a rule, active = well fitted curve in the direction sought with a large enough effect in the repeat runs; inconclusive = weak or mixed curves; inactive = no such curve, though single readings can be large; an effect the other way counts as inactive or inconclusive.

Experiments:
[1] = qHTS assay to identify small molecule antagonists of the estrogen related receptor (ERR) signaling pathway from Tox21 library - cell viability counter screen (AID 1224834); note: nearly all actives have a fitted effect of over 30% in size; note: potency is the fitted concentration of half-maximal effect
Method in brief: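 After 17.5 h of compound exposure at 37 C, ERR cells are incubated with CellTiter-Fluor for 30 min and fluorescence intensity serves as the viability measure.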

[2] = target: Luciferin 4-monooxygenase (Photinus pyralis) (UniProt P08659); test: qHTS assay to identify small molecule inhibitors of firefly luciferase (AID 1224835); note: nearly all actives have a fitted effect of over 25% in size; note: potency is the fitted concentration of half-maximal effect
Method in brief: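 Biochemical qHTS: compounds run as interplate titrations against purified firefly enzyme, with D-luciferin and ATP each at its KM concentration. Light output recorded by CCD imaging.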

[3] = qHTS assay to identify small molecule agonists of the constitutive androstane receptor (CAR) signaling pathway - cell viability counter screen (AID 1224836); note: nearly all actives have a fitted effect of over 45% in size
Method in brief: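 Viability read-out: CellTiter-Fluor fluorescence after 23 h compound exposure at 37 C/5% CO2 in double-stable HepG2-CYP2B6-hCAR cells, with PK11195 present at 0.75 uM final; compounds tested in 15-point titration.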

[4] = qHTS assay to identify small molecule antagonists of the constitutive androstane receptor (CAR) signaling pathway - cell viability counter screen (AID 1224837); note: nearly all actives have a fitted effect of over 45% in size
Method in brief: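 Counter screen run in HepG2-CYP2B6-hCAR cells: 4 hr settle, compound titration (15 concentrations) with 50 nM CITCO, 23 hr at 37 C/5% CO2, CellTiter-Fluor fluorescence.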

[5] = target: Nuclear receptor subfamily 1 group I member 3 (Homo sapiens) (UniProt Q14994); test: qHTS assay to identify small molecule antagonists of the constitutive androstane receptor (CAR) signaling pathway (AID 1224838);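 note: HepG2 cells stably expressing hCAR with CYP2B6 luciferase reporter stimulated by CITCO; nearly all actives have a fitted effect of over 40% in size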; note: potency is the fitted concentration of half-maximal effect
Method in brief: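 Cell line: HepG2 double-stable for hCAR and CYP2B6-2.2kb reporter. Agonist: CITCO, 50 nM final. Compounds: 15 concentrations, 24 h, 37 C. Detection: ONE-Glo luminescence.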

[6] = target: Nuclear receptor subfamily 1 group I member 3 (Homo sapiens) (UniProt Q14994); test: qHTS assay to identify small molecule agonists of the constitutive androstane receptor (CAR) signaling pathway (AID 1224839); note: nearly all actives have a fitted effect of over 15% in size; note: potency is the fitted concentration of half-maximal effect;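 for activation: HepG2 cells stably carrying human CAR and a CYP2B6 luciferase reporter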
Method in brief: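 Luminescence read-out (ONE-Glo, 30 min, room temperature) from double-stable HepG2-CYP2B6-hCAR cells exposed 24 h to 15-point compound series in presence of 0.75 uM PK11195 final.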

[7] = qHTS assay to identify small molecule antagonists of the estrogen related receptor signaling pathway with the pleiotropic PPARgamma coactivator (PGC) from Tox21 10K library (AID 1224841; call rule not given here; note: actives are mostly falling curves and most rising ones were filed inactive; nearly all actives have a fitted effect of over 50% in size)
Method in brief: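 qHTS antagonist format: PGC/ERR cells, 2k/well, compound in DMSO by pin transfer after 6 h attachment, 18 h treatment at 37 C, One-Glo luminescence read at 30 min.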

[8] = qHTS assay to identify small molecule agonists of the estrogen related receptor signaling pathway with the pleiotropic PPARgamma coactivator (PGC) from Tox21 10K library (AID 1224842); note: nearly all actives have a fitted effect of over 15% in size; note: potency is the fitted concentration of half-maximal effect
Method in brief: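 PGC/ERR reporter cell line, 2,000 cells per well, incubated 6 h at 37 C before 23 nL compound in DMSO was added. After 18 h at 37 C, One-Glo luminescence read following 30 min at room temperature.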

[9] = target: Thyrotropin receptor (Homo sapiens) (UniProt P16473); test: qHTS assay to identify small molecule agonists of the thyroid stimulating hormone receptor (TSHR) signaling pathway (AID 1224843; calls by dose curve; note: nearly all actives have a fitted effect of over 45% in size; note: potency is the fitted concentration of half-maximal effect)
Method in brief: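 TSHR-HEK293 cells in agonist mode, 30 min room-temperature step, then cAMP measured by competitive HTRF (cAMP-d2 with anti-cAMP cryptate) after 1 h at room temperature. Tested at 15 concentrations in triplicate.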

[10] = qHTS assay to identify small molecule agonists of the hypoxia (HIF-1) signaling pathway - cell viability counter screen (AID 1224844; calls by dose curve; note: nearly all actives have a fitted effect of over 50% in size)
Method in brief: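 Cells (HRE-bla ME-180, 2,000 per well) sat 5 hrs at 37C, got compound for 17 hrs, were read for CCF4-AM FRET, and were finally lysed with CellTiter-Glo for a 30 min room-temperature luminescence read.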

[11] = qHTS assay to identify small molecule agonists of H2AX (AID 1224845; active = well fitted activation curve with a large enough effect in the signal ratio in the repeat runs, not every such curve was filed as active; the % refers to the signal ratio; note: potency is the fitted concentration of half-maximal effect)
Method in brief: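 Wild-type CHO-K1 cells, plated overnight, exposed 3hr at 37C to 15 concentrations (0.76% DMSO final). Lysed, then HTRF anti-pH2AX (S139) cryptate and anti-H2AX-d2 antibodies, 24 hr room temperature; 665/620 nm emission read.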

[12] = qHTS assay to identify small molecule agonists of the hypoxia (HIF-1) signaling pathway (AID 1224846; active = well fitted activation curve with a large enough effect in the signal ratio in the repeat runs, not every such curve was filed as active; the % refers to the signal ratio)
Method in brief: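 A low-serum medium (0.5% dialyzed FBS) holding 2,000 HRE-bla ME-180 cells per well is preincubated for 5 hrs, dosed with compounds by pintool, and kept a further 17 hrs at 37C, 5% CO2 before CCF4-AM FRET detection of beta-lactamase.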

[13] = qHTS assay to identify small molecule agonists of H2AX - cell viability counter screen (AID 1224847; calls by dose curve; note: nearly all actives have a fitted effect of over 30% in size; note: potency is the fitted concentration of half-maximal effect)
Method in brief: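 CHO-K1 wt, 1000 cells/well, o/n 37C; cpds 15 conc, 3 h 37C, 0.76% DMSO; CellTiter-Glo, 30 min RT, luminescence.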

[14] = qHTS assay to identify small molecule antagonists of the estrogen related receptor (ERR) signaling pathway from Tox21 library (AID 1224848); note: nearly all actives have a fitted effect of over 50% in size; note: potency is the fitted concentration of half-maximal effect
Method in brief: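 ERR reporter cell line (from NTP) seeded 2,000 cells/well, rested 6 h at 37 C/5% CO2, then pin-dosed with compounds in DMSO. After 18 h at 37 C, ONE-Glo added; luminescence read after 30 min at room temperature.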

[15] = qHTS RealTime-Glo MT Cell Viability Assay in HepG2 cells - 24 hour (AID 1224867); note: nearly all actives have a fitted effect of over 50% in size
Method in brief: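 Tox21 10K library screened in qHTS format on HepG2 cells carrying RealTime-Glo reagents. Compounds were added after a 5 h preincubation, and the luminescent signal from continuous culture was measured repeatedly during 40 h treatment.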

[16] = qHTS RealTime-Glo MT Cell Viability Assay in HEK293 cells - 32 hour (AID 1224868); note: nearly all actives have a fitted effect of over 50% in size; note: potency is the fitted concentration of half-maximal effect
Method in brief: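 Luminescence generated by NanoLuc from substrate produced by living HEK293 cells served as the viability signal. Each value reflects the reading at its stated time point during continuous 40 h compound exposure at 37 C.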

[17] = A CellTox Green Cytotoxicity Assay to monitor cytotoxicity in HEK293 cells - 0 hour (AID 1224869); note: nearly all actives have a fitted effect of over 50% in size
Method in brief: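 Fluorescence intensity, read at 0, 8, 16, 24, 32 and 40 h of compound treatment, reflected dye binding to DNA of dead HEK293 cells; compounds (23 nL, DMSO) were added 5 h after plating cells with reagent.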

[18] = qHTS assay to identify small molecule agonists of the estrogen related receptor (ERR) signaling pathway from Tox21 library (AID 1224849; calls by dose curve; note: nearly all actives have a fitted effect of over 15% in size); conditions: ERR reporter cell line, ONE-Glo luciferase, 18 h; at 92.4 µM (top of the series)
Method in brief: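 Screening used an NTP-provided ERR luciferase cell line. Compounds in DMSO were added 6 h after seeding and left 18 h at 37 C before a 30 min ONE-Glo step and luminescence reading.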

[19] = qHTS assay to identify small molecule antagonists of the estrogen related receptor signaling pathway with the pleiotropic PPARgamma coactivator (PGC) from Tox21 10K library - cell viability counter screen (AID 1224840; active = well fitted cell-killing curve with a large enough effect in the repeat runs, not every such curve was filed as active; note: nearly all actives have a fitted effect of over 40% in size)
Method in brief: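 Following seeding of 2,000 PGC/ERR cells/well and 6 hours' incubation, test compounds were delivered in DMSO. The plates then sat 17.5 hours at 37 C before a fluorogenic live-cell protease reagent (CellTiter-Fluor) was read after 30 min.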
% is set by controls: 0 for no effect and ±100 for the full control effect.

Sequence of Nuclear receptor subfamily 1 group I member 3 (Homo sapiens) (Q14994 whole entry, looked up): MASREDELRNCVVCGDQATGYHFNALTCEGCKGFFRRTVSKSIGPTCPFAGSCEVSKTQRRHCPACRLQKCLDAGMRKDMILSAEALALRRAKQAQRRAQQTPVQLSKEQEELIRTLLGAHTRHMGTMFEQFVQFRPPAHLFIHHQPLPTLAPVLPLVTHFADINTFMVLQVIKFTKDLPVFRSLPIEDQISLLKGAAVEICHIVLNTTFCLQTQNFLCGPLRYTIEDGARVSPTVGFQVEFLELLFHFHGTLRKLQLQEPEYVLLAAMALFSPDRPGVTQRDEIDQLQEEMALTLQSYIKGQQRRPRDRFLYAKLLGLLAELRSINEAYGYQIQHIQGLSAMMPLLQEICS
Sequence of Luciferin 4-monooxygenase (Photinus pyralis) (P08659 whole entry, looked up): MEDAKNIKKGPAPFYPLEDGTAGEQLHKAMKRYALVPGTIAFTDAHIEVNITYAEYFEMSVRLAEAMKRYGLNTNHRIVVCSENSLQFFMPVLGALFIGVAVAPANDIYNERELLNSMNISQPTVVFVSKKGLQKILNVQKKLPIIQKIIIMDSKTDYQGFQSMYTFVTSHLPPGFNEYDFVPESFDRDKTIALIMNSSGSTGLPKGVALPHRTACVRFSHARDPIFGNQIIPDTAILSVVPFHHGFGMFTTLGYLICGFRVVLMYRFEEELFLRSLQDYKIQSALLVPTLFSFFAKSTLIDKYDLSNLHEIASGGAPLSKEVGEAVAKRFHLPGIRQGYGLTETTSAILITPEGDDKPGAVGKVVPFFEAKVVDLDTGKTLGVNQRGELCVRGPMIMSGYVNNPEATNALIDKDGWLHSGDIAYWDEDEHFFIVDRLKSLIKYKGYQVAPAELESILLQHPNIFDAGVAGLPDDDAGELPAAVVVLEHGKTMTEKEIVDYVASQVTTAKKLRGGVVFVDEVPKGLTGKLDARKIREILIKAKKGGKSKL
Sequence of Thyrotropin receptor (Homo sapiens) (P16473 whole entry, looked up): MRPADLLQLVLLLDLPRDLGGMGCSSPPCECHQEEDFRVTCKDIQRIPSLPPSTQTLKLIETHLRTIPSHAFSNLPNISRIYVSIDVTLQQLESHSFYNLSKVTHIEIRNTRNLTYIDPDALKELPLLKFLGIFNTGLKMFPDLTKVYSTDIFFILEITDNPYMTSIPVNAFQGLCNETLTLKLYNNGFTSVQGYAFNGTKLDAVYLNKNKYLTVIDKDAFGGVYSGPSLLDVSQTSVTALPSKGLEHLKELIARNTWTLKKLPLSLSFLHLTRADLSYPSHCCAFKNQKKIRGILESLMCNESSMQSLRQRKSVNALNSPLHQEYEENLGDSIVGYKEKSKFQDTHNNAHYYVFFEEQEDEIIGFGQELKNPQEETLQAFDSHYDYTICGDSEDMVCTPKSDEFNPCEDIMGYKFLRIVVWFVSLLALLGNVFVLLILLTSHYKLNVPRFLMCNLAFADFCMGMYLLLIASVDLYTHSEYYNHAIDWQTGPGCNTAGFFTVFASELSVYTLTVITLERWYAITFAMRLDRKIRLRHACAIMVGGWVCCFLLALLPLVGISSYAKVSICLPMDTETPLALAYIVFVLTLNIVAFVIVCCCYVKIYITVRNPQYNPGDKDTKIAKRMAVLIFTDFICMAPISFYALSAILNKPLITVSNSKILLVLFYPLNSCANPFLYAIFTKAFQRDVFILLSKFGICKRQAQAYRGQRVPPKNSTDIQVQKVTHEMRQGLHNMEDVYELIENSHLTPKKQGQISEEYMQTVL

O=c1cc[nH]c(=O)[nH]1
inactive: Potency [1] | Potency [2] | Potency [3] | Potency [4] | Potency [5] | Potency [6] | Potency [7] | Potency [8] | Potency [9] | Potency [10] | Potency [11] | outcome [12] | Potency [13] | Potency [14] | outcome [15] | Potency [16] | Potency [17]

COc1cc(C=O)ccc1O
inactive: Potency [1] | Potency [2] | Potency [3] | Potency [4] | Potency [5] | Potency [6] | Potency [9] | Potency [10] | Potency [11] | outcome [12] | Potency [13] | outcome [15] | Potency [16] | Potency [17]

Cc1ccc(O)c(-n2nc3ccccc3n2)c1
active: Potency [2] 2.5 µM and 1.59 µM and 3.09 µM | Potency [6] 24.1 µM and 21.7 µM and 8.41 µM | Potency [8] 27.1 µM and 8.63 µM and 11.9 µM | Potency [13] 100 µM and 89.8 µM
inactive: Potency [1] | Potency [3] | Potency [4] | Potency [5] | Potency [7] | Potency [9] | Potency [10] | Potency [11] | outcome [12] | Potency [14] | outcome [15] | Potency [16] | Potency [17]

NC(=O)N1c2ccccc2C=Cc2ccccc21
inactive: Potency [1] | Potency [2] | Potency [3] | Potency [4] | Potency [5] | Potency [6] | Potency [10] | Potency [11] | outcome [12] | Potency [13] | outcome [15] | Potency [16] | Potency [17]

CCCCC/C(C=O)=C\c1ccccc1
inactive: Potency [1] | Potency [2] | Potency [3] | Potency [4] | Potency [5] | Potency [6] | Potency [9] | Potency [10] | Potency [11] | outcome [12] | Potency [13] | outcome [15] | Potency [16] | Potency [17]

C/C=C/c1ccc(O)c(OC)c1
inactive: Potency [1] | Potency [2] | Potency [3] | Potency [4] | Potency [5] | Potency [6] | Potency [9] | Potency [10] | Potency [11] | outcome [12] | Potency [13] | outcome [15] | Potency [16] | Potency [17]

CCOCCO
inactive: Potency [1] | Potency [2] | Potency [3] | Potency [4] | Potency [5] | Potency [6] | Potency [9] | Potency [10] | Potency [11] | outcome [12] | Potency [13] | outcome [15] | Potency [16] | Potency [17]

CN(C)C=O
inactive: Potency [1] | Potency [2] | Potency [3] | Potency [4] | Potency [5] | Potency [6] | Potency [7] | Potency [8] | Potency [9] | Potency [10] | Potency [11] | outcome [12] | Potency [13] | Potency [14] | outcome [15] | Potency [16] | Potency [17]

CCCCOCCOCCOC(C)=O
inactive: Potency [1] | Potency [2] | Potency [3] | Potency [4] | Potency [5] | Potency [6] | Potency [7] | Potency [8] | Potency [10] | Potency [11] | outcome [12] | Potency [13] | Potency [14] | activity change, positive = activation [18] 0.387% and 1.02% | outcome [15] | Potency [16] | Potency [17]

CCCCNC(=O)NS(=O)(=O)c1ccc(N)cc1
inactive: Potency [1] | Potency [2] | Potency [3] | Potency [4] | Potency [5] | Potency [6] | Potency [7] | Potency [8] | Potency [9] | Potency [10] | Potency [11] | outcome [12] | Potency [13] | Potency [14] | outcome [15] | Potency [16] | Potency [17]

Nc1cccc(N)c1
inactive: Potency [1] | Potency [2] | Potency [3] | Potency [4] | Potency [5] | Potency [6] | Potency [10] | Potency [11] | outcome [12] | Potency [13] | outcome [15] | Potency [16] | Potency [17]

Cc1cccc2ccccc12
inactive: Potency [1] | Potency [2] | Potency [3] | Potency [4] | Potency [5] | Potency [6] | Potency [7] | Potency [8] | Potency [9] | Potency [10] | Potency [11] | outcome [12] | Potency [13] | Potency [14] | outcome [15] | Potency [16] | Potency [17]

CCCCCCCCCCCCCC(=O)OC(C)C
inactive and 2.45 µM (active): Potency [16]
inactive: Potency [1] | Potency [2] | Potency [3] | Potency [4] | Potency [19] | Potency [9] | Potency [10] | Potency [11] | outcome [12] | Potency [13] | outcome [15] | Potency [17]

COC1=CC(=O)C[C@@H](C)[C@]12Oc1c(Cl)c(OC)cc(OC)c1C2=O
inactive: Potency [2] | Potency [3] | Potency [4] | Potency [6] | Potency [19] | Potency [7] | Potency [8] | Potency [10] | Potency [11] | outcome [12] | Potency [13] | outcome [15] | Potency [16] | Potency [17]
active: Potency [5] 9.6 µM and 13.7 µM | Potency [9] 9.6 µM and 17.2 µM | Potency [14] 4.81 µM and 7.7 µM and 5.96 µM

COC(=O)c1ccc(O)cc1
inactive: Potency [1] | Potency [2] | Potency [3] | Potency [4] | Potency [19] | Potency [9] | Potency [10] | Potency [11] | outcome [12] | Potency [13] | Potency [17]

COc1ccc(O)cc1
inactive: Potency [1] | Potency [2] | Potency [3] | Potency [4] | Potency [19] | Potency [9] | Potency [10] | outcome [12] | Potency [13] | outcome [15] | Potency [16] | Potency [17]
active: Potency [11] 86.5 µM and 89.8 µM and 49.2 µM

C#C[C@]1(O)CC[C@H]2[C@@H]3CCC4=CC(=O)CC[C@@H]4[C@H]3CC[C@@]21CC
inactive and 54.5 µM (active): Potency [1]
inactive and 89.8 µM (active): Potency [13]
43.6 µM (active) and inactive: Potency [16]
inactive: Potency [2] | Potency [3] | Potency [4] | Potency [19] | Potency [9] | Potency [10] | Potency [11] | outcome [12] | outcome [15] | Potency [17]
